# Source: PubChem
# TMEM16A inh: mouse TMEM16A channel inhibition, primary screen; 310,000 compounds, 1.2% hits; normalized B-score (activity score, 25-100; higher = stronger inhibition) at 10 µM; AID 588511; HEK293 TMEM16A/YFP iodide influx fluorescence, ionomycin; Q8BHY3;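 active = ratio plate-corrected score three or more library SD toward inhibition, starting fluorescence score within five deviations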;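 note: score derived from kinetic fluorescence span divided by baseline fluorescence per well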
# Target sequence (Q8BHY3 whole entry, looked up): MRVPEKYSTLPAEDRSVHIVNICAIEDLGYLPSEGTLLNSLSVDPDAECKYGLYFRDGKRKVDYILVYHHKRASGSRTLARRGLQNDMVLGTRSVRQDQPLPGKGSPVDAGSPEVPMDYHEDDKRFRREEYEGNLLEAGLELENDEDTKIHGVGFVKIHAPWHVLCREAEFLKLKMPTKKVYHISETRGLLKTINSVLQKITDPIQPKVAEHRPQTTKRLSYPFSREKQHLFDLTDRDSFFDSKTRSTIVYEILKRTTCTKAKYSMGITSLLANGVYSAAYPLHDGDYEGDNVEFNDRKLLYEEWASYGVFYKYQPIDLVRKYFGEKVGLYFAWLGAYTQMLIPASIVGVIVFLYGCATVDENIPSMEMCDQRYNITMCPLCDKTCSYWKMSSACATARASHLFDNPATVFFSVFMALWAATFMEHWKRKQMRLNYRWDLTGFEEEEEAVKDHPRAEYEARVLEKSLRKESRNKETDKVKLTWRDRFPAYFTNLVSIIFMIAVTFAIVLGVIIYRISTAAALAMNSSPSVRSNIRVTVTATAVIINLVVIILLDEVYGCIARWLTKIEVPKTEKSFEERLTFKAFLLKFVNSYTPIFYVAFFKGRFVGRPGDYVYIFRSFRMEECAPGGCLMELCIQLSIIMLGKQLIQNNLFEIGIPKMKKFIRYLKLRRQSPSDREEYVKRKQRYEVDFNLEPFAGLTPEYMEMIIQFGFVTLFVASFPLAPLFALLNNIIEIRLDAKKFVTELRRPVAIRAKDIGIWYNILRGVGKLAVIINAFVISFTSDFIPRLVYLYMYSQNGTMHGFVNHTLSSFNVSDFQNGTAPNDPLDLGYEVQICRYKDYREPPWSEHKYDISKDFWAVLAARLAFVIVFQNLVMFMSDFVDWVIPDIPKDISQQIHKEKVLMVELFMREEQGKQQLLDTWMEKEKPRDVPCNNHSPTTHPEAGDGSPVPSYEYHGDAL
# aSyn 5UTR inh: MLPCN primary screen, SNCA 5' untranslated region. inhibition, % (tested at 7.5 µM). 300,000 compounds, 0.82% hits. alpha-synuclein 5'UTR reporter, inhibitor activity; in the data active = inhibition above about 60%;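 note: H4 neuroglioblastoma cells stably carrying SNCA 5'UTR luciferase fusion; 0% = DMSO wells and 100% = positive control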
# 697 NFkB inh: inhibitors of the PMA/ionomycin-induced NF-kB reporter in 697 B cells; 697 B-cell NF-kB luciferase reporter, 16 h; inhibition, % at 4 µM; 330,000 compounds, 0.33% hits; in the data active = inhibition above about 35%
# Jurkat NFkB inh: inhibitors of the PMA/ionomycin-induced NF-kB reporter in Jurkat cells; PMA/ionomycin-induced NF-kB luciferase reporter, luminescence; inhibition, % at 4 µM; 330,000 compounds, 0.53% hits; AID 435003; in the data active = inhibition above about 50%
# KLF5 inhibitor: suppresses KLF5 promoter-driven expression | inhibition, % at 5 µM | DLD-1 KLF5 promoter-luciferase reporter, luminescence | 290,000 compounds, 0.23% hits;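 active = inhibition above a per-plate limit of that plate's mean compound inhibition plus 3 SD, cut at about 60% in these data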;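 note: 0% = DMSO wells and 100% = LY294002 at 200 µM; higher means less KLF5 promoter-driven luciferase light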
# ANO1 activ: activates or potentiates the mouse TMEM16A chloride channel; Q8BHY3; HEK293 TMEM16A/YFP-H148Q/I152L, iodide quench fluorescence; active compounds read low; 340,000 compounds, 0.3% hits; B-score at 10 µM;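 active = fluorescence-ratio B-score plate-corrected deviation score at least 3 library SD below zero, with starting fluorescence score within 5 deviations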;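 note: channel opened by trigger with iodide after compound preincubation; score built on the fluorescence ratio of max minus min over baseline; more negative score means more quench and so TMEM16A activation or potentiation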
# Jurkat NFkB conf: inhibitors of the PMA/ionomycin-induced NF-kB reporter in Jurkat cells, retest; shares compounds with Jurkat NFkB inh; AID 435020; inhibition, % at 4 µM; 2,700 compounds, 27% hits; Jurkat NF-kB luciferase, 16 h;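 active = inhibition reaching about 45% at 4 µM in either replicate, limit read from the data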;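 note: plate controls were PMA/ionomycin stimulated DMSO wells for no effect and unstimulated DMSO wells for full effect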
# 697 NFkB conf: lowers PMA/ionomycin-induced NF-kB signal in 697 B cells. shares compounds with 697 NFkB inh. 697 B-cell NF-kB luciferase, 16 h. 2,000 compounds, 35% hits. inhibition, % at 4 µM. AID 449746; in the data active = inhibition mostly above about 28%, no sharp cut-off; inactive = mostly below about 22%
# Numbers without * were called inactive; i = inactive; / = not tested or not shown. Only some compounds are listed: those with a hit (about 2.5% of all), similar ones and a draw of the others.
SMILES,TMEM16A inh,aSyn 5UTR inh,697 NFkB inh,Jurkat NFkB inh,KLF5 inhibitor,ANO1 activ,Jurkat NFkB conf,697 NFkB conf
C=C(C(=O)c1ccccc1)C(C(=C)C(=O)c1ccccc1)c1ccc(OC)cc1,i,12.9,i,55.6*,9.0,i,-3.4,-164.4
Cc1ccc(NC(=O)c2cnn(-c3ccccc3)c2C)cc1,i,-35.5,-263.9,-153.4,-59.9,i,-105.0,-307.4
Cc1ccc(C(=O)N/N=C/c2nc3ccccc3n2C)cc1,i,-27.3,38.7*,-15.3,-15.7,i,/,19.9
Nc1nc(Nc2ccc(Cl)cc2)nc2ccccc12,i,7.6,-439.9,-181.1,32.2,i,-100.2,-366.9
Cc1cccc(NC(=O)c2cc3ccccc3oc2=O)c1,i,-25.0,-137.6,-153.8,-100.8,i,-96.9,/
O=C1CCC(C(=O)N2CCCO2)CN1Cc1cccc(C(F)(F)F)c1 (configuration not stated),/,-25.0,-19.4,-23.4,-61.5,i,/,/
CCOc1ccc(S(=O)(=O)N2CCC(C(=O)N3CCc4ccccc4C3)CC2)cc1,i,11.3,6.8,24.0,4.9,i,/,/
O=c1c2ccccc2oc2cc(NCCCn3ccnc3)ccc12,i,-45.0,-217.8,-177.7,0.3,i,-83.9,/
O=C(c1ccccc1)n1ccc(-c2cnc(-c3ccccc3)s2)n1,i,-19.0,-192.5,-180.4,-62.9,i,-72.8,/
CN(C)c1ccc(C(=O)OCC(=O)c2cccs2)cc1,i,-33.0,-79.9,-150.7,-141.9,i,-86.7,/
Cc1c(C(=O)Nc2cccc([N+](=O)[O-])c2)csc1-c1ccccc1,i,-130.3,i,-419.3,-162.2,i,-193.4,i
O=C(Nc1ccc2ccccc2c1)c1ccccc1F,i,-51.1,-328.1,-220.5,-110.2,i,-134.9,-321.8
O=C(Oc1ccc2ccccc2c1Br)N1CCCCCC1,i,26.2,i,-308.3,-97.9,i,-102.8,i
COc1ccc2nc(NC(=O)c3ccoc3C)sc2c1,i,-23.3,-251.4,-190.5,-57.5,i,-92.0,-324.0
COc1ccccc1N(/N=C1\Sc2ccccc2C1=O)C(C)=O,i,20.4,-391.0,-98.0,-27.5,i,/,-330.8
COc1ccc2[nH]c(C(=O)Nc3cccc(C)n3)cc2c1,i,-22.2,-281.1,-189.5,-70.6,i,-96.5,-231.2
CCCCCCn1c(=O)c(-c2ccccc2)c(O)c2ccccc21,i,12.3,5.8,-9.9,-10.9,i,/,/
COc1ccc(C(=O)Nc2ccc3ccccc3c2)c(OC)c1,i,-28.2,-280.1,-181.1,-225.7,i,-123.2,-383.4
CCN(CC)S(=O)(=O)c1ccc2oc(C(=O)NCCN3CCOCC3)c(C)c2c1,i,5.3,3.6,-11.2,0.3,i,/,/
CCOC(=O)c1cnc2ccc(OC)cc2c1NCc1ccccc1,i,-6.7,-15.3,4.6,-8.9,i,/,/
COc1cccc2oc3cc(C#CC4(O)CCCCC4)ccc3c(=O)c12,i,-35.2,-352.1,-212.5,-45.9,i,-98.8,-442.8
O=C(OCC(=O)N1CCCCCC1)c1ccccc1Br,/,/,-28.3,-57.8,/,i,/,/
O=C(COC(=O)c1ccc[nH]c1=O)Nc1ccc(N2CCCCC2)cc1,/,/,78.7*,51.0*,/,i,69.7*,79.8*
CC(C)Cc1nnc(NC(=O)CCC(=O)NC2CCCCC2)s1,i,10.3,-1.5,13.7,-40.0,i,/,/
Cc1ccc(-c2nc3cc(N)ccc3o2)cc1,i,-7.3,-264.9,-201.7,-117.8,i,-81.5,-192.6
